Screening results as filed in PubChem BioAssay.
An excerpt weighted towards active compounds, which were near 1.9% of everything screened.
MOR-DOR ag – agonists of OPRM1-OPRD1 heterodimerization, primary screen, cell-based, luminescence | cells | Mu-type opioid receptor (Homo sapiens) + Delta-type opioid receptor (Homo sapiens), … | AID 504326, 2011 | actives 0.3% (n = 340,000) | activation, % at 9.3 µM; in the data active = activation above about 18%
Target sequence (P35372 whole entry, looked up): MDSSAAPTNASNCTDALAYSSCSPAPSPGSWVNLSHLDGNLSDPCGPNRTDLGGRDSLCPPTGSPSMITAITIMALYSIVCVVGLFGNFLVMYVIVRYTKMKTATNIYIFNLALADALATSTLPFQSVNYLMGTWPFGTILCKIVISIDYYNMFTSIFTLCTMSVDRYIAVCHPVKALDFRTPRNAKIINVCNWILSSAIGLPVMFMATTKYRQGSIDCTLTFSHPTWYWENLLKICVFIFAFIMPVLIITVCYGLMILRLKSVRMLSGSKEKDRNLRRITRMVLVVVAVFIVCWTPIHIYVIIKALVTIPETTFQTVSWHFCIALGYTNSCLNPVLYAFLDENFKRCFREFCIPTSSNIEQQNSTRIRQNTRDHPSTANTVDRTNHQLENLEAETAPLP
Target sequence (P41143 whole entry, looked up): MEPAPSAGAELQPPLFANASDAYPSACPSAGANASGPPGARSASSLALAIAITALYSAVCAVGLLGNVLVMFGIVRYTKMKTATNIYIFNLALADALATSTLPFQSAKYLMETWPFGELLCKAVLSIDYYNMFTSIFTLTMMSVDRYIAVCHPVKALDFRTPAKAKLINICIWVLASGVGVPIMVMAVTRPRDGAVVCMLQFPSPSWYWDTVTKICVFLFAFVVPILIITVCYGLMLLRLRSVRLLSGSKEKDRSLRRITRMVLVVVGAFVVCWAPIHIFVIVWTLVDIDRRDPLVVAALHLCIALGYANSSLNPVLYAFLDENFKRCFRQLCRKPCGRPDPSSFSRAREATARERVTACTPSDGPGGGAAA
HTR5A inv ctr – HTR5A inverse agonists in luminescence cell assay, primary screen, counter-screen for OPRM1-OPRD1 heterodimer inverse agonist project, full-deck HTS; inhibition, % at 9.3 µM; HTR5A cell line, inverse agonism; AID 504634, 2011; 5-hydroxytryptamine receptor 5A (Homo sapiens), P47898; actives 0.083% (n = 340,000); in the data active = inhibition mostly above about 23%, no sharp cut-off; inactive = mostly below about 18%
bovine MsrA act – bovine MsrA enzyme activators, primary screen, biochemical, absorbance, HTS; Methionine sulfoxide reductase A (Bos taurus); purified bovine MsrA, absorbance read-out; activation, % at 10.6 µM; actives 0.3% (n = 360,000); in the data active = activation above about 7.5%
MOR-DOR inv ag – inverse agonists of MOR-DOR heterodimerization, primary screen, cell-based, luminescence; Mu-type opioid receptor (Homo sapiens) + Delta-type opioid receptor (Homo sapiens), …; cell-based MOR-DOR heterodimer luminescence, inverse agonism; inhibition, % at 9.3 µM; actives 0.21% (n = 340,000); in the data active = inhibition above about 22%, passing the limit was not always enough
HTR5A ag – HTR5A agonists in luminescence cell assay, primary screen, counter-screen for OPRM1-OPRD1 heterodimer agonist project, full-deck HTS; 5-hydroxytryptamine receptor 5A (Homo sapiens), P47898; cell-based; activation, % at 9.3 µM; actives 0.61% (n = 340,000); in the data active = activation mostly above about 9.5%, no sharp cut-off; inactive = mostly below about 7.6%
MsrA inh – bovine MsrA enzyme inhibitors, primary screen, biochemical, absorbance, HTS; Methionine sulfoxide reductase A (Bos taurus); purified bovine MsrA, absorbance read-out; inhibition, % at 15.5 µM; actives 0.75% (n = 360,000); AID 651718, 2012
MsrA activ conf – bovine MsrA activators, retest, confirmation, biochemical, absorbance, HTS; shares compounds with bovine MsrA act; purified bovine MsrA, absorbance read-out; activation, % at 10.6 µM; actives 12% (n = 1,000); AID 602270, 2012; in the data active = activation above about 4%;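 also: enzyme coupled to thioredoxin and thioredoxin reductase with NADPH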
MsrA inh confirm – bovine MsrA inhibitors, retest, confirmation, biochemical, absorbance, HTS; shares compounds with MsrA inh; purified bovine MsrA, absorbance read-out; inhibition, % at 15.5 µM; actives 41% (n = 2,300);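 also: coupled to thioredoxin reductase with NADPH and selenocystamine and DMSO as substrate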
Hits are given with their value; i = inactive; nt = not tested or not shown. Rule as the data show it, unless noted: active = inhibition above about 4.5%; inactive = the rest.

SMILES | MOR-DOR ag | HTR5A inv ctr | bovine MsrA act | MOR-DOR inv ag | HTR5A ag | MsrA inh | MsrA activ conf | MsrA inh confirm
CC(C)(C)C(=O)NC(=S)NNC(=O)c1ccncc1 | i | i | i | i | i | i | nt | nt
CCNC(=O)OCCC12CC3CC(CC(C3)C1)C2 | i | i | i | i | i | i | nt | nt
CCN(CC)CCNC(=O)c1ccc2c(c1NCCO)C(=O)c1ccccc1C2=O | nt | nt | 23.7 | nt | nt | 13.9 | 8.7 | nt
COCC(=O)OC/C(O)=C(\C#N)c1nc2ccccc2[nH]1 | i | i | i | i | i | i | nt | nt
CCc1c(-c2ccccc2F)ncn1CCc1ccccc1OC | nt | nt | nt | nt | nt | i | nt | nt
COc1cc(/C=N/Nc2ccccn2)ccc1O | i | i | i | i | i | i | nt | nt
CC(C)C[C@@H]1O[C@H](CCc2ccccc2)Cc2[nH]c(=S)[nH]c(=O)c21 | nt | nt | 10.1 | nt | nt | i | i | nt
Cc1ccc(CC2C(=O)N(c3ncccn3)C(=O)C2C)cc1 (stereo not given) | i | i | 20.3 | i | i | i | i | nt
CCCCCC(=O)NC(=S)Nc1ccccc1C(=O)OC | i | i | i | i | i | i | nt | nt
CCCn1c(C)c(CC(=O)Nc2ccc(N(C)c3ccccn3)cc2)c2ccccc21 | nt | nt | nt | nt | nt | i | nt | nt
CS(=O)(=O)c1ccc2nc(NC(=O)c3ccc(NS(=O)(=O)c4cccc([N+](=O)[O-])c4)cc3)sc2c1 | i | i | i | i | i | 5.3 | nt | 5.3
COc1ccc(C=NN(C)C(=O)Nc2cccc(Cl)c2)cc1OC | nt | nt | nt | nt | nt | i | nt | nt
O=C1C(Cl)=C(Nc2ccc(O)cc2)C(=O)c2ccccc21 | i | i | 9.2 | i | i | 17 | 7.0 | 12
Cc1cccc(N=c2c([N+](=O)[O-])nn(-c3ccc(Cl)cc3)n2O)c1 | i | i | i | i | i | i | nt | nt
Cc1cc(C(=O)O)ccc1-c1ccc(/C=N/n2cnnc2)o1 | i | i | 8.4 | i | i | 9.2 | i | 6.5
COc1ccc(C(C)c2cc3c(cc2OCC(=O)O)OCO3)cc1 (stereo not given) | nt | nt | nt | nt | nt | i | nt | nt
COC(=O)C[C@H]1CC[C@H](NC(=O)Nc2ccccc2F)[C@@H](CO)O1 | nt | nt | nt | nt | nt | i | nt | nt
Nc1ccc(C(=O)NCCCCCCNC(=O)c2ccc(N)cc2)cc1 | i | i | i | i | i | i | nt | nt
CCc1ccc(C2CC(c3ccccc3Cl)Nc3nc(N)nn32)cc1 (stereo not given) | i | i | 9.4 | i | i | i | i | nt
O=C(N/N=C/C(Br)=C\c1ccccc1)c1cccs1 | nt | nt | i | nt | nt | i | nt | nt
CC(=O)c1ccc(NC(=O)c2ccc([N+](=O)[O-])o2)cc1 | i | i | 9.1 | i | i | 11 | i | 5.7
O=C(O)CSc1cc(NS(=O)(=O)c2ccc(Cl)cc2)c2ccccc2c1O | i | i | 7.8 | i | i | 9.5 | i | i
Nc1[nH]c(C(=O)c2ccc(Br)cc2)c(-c2ccccc2)c1C(=O)NCCc1c[nH]c2ccccc12 | nt | nt | nt | nt | nt | i | nt | nt
CCOC(=O)C1CSCCS(=O)(=O)N1Cc1ccc(F)cc1F (stereo not given) | nt | nt | nt | nt | nt | i | nt | nt
COc1ccc(Nc2ccc(C(F)(F)F)cc2[N+](=O)[O-])cn1 | i | i | 13 | i | i | 24 | i | 18
SMILES | MOR-DOR ag | HTR5A inv ctr | bovine MsrA act | MOR-DOR inv ag | HTR5A ag | MsrA inh | MsrA activ conf | MsrA inh confirm
Cc1ncc(C(O)c2ccc(N(C)C)cc2)n1Cc1ccccc1 (stereo not given) | nt | nt | i | nt | nt | i | nt | nt
CCN(CC)S(=O)(=O)c1cc(NC(=O)CN2CCN(c3ccccn3)CC2)ccc1C | i | i | i | i | i | i | nt | nt
CC1(C)Cc2c(sc(NC(=O)COc3ccc(Cl)cc3)c2C(N)=O)C(C)(C)N1 | i | i | 12.2 | i | i | i | i | nt
COC(=O)[C@]1(Cc2ccccc2)NC=C(C(=O)c2ccc(F)cc2)[C@@H]1c1ccccc1 | nt | nt | nt | nt | nt | i | nt | nt
COc1ccc(/C=C2\SC(=O)N(CC(=O)NN3CCN(C)CC3)C2=O)cc1OC | i | i | i | i | i | 4.9 | nt | i
COc1ccc(/C=N/NC2=NS(=O)(=O)c3ccccc32)cc1OC(C)=O | i | i | 15 | i | i | 5.4 | i | i
O=C(CCCn1c(=S)[nH]c2cc3c(cc2c1=O)OCO3)N1CCN(c2ccccn2)CC1 | i | i | 18.5 | i | i | i | i | nt
O=C(NCCc1ccc(F)cc1)c1coc(=O)c(Br)c1 | i | i | i | i | i | 6.0 | nt | 4.8
CC(=O)N1CCCN(Cc2cn(-c3cc(C)ccc3C)nc2-c2ccccc2)CC1 | i | i | i | i | i | 5.0 | nt | i
Cc1ccc(S(=O)(=O)CCC(=O)OCC(=O)c2ccc(C)c(C)c2)cc1 | i | i | i | i | i | i | nt | nt
Cc1cccc(-c2ccc(O)cc2CN2CCN(c3ncc(Cc4ccccc4)cn3)CC2)c1 | nt | nt | nt | nt | nt | i | nt | nt
CSc1ccc(S(=O)(=O)Nc2ccc3c4c(cccc24)CC3)cc1 | i | i | 11.0 | i | i | i | i | nt
Cc1cc(C)nc(NS(=O)(=O)c2ccc(NC(=O)c3nn(-c4ccccc4)ccc3=O)cc2)n1 | i | i | 13.7 | i | i | i | i | nt
Oc1ccc(/C=N/Nc2cc(N3CCOCC3)nc(N3CCOCC3)n2)cc1 | i | i | i | i | i | 5.8 | nt | 5.7
COCC(=O)NCC1CCN(C(=O)C(=O)c2cccs2)CC1 | nt | nt | nt | nt | nt | i | nt | nt
Cc1cc(NC(=O)Cc2cn(C)c3ccccc23)ccc1Nc1cccnc1 | nt | nt | nt | nt | nt | i | nt | nt
